# Screens (PubChem BioAssay)
# Compounds with a hit are over-represented: about 3.7% of the library has one in this group of screens.
# BoNT A protease – blocks Botulinum neurotoxin A light chain protease | AID 588499 | multiplex microsphere protease substrate cleavage, flow cytometry | inhibition, % at 10 µM | hit rate 0.17% among 360,000; note: plate controls were buffer without enzyme for full effect and enzyme alone for no effect
# MazEF act – activators of E. coli MazEF toxin-antitoxin RNase; P0AE70; FAM/BHQ RNA-DNA oligo cleavage fluorescence, 5 h; activation, % at 20 µM; hit rate 0.32% among 350,000; in the data active = activation above about 50%
# Anthrax LF prot – inhibitors of Bacillus anthracis lethal factor protease | AID 588501 | hit rate 0.12% among 360,000 | P15917 | inhibition, % at 10 µM | multiplex microsphere protease cleavage assay, LF; note: plate controls were buffer without enzyme for full effect and enzyme alone for no effect
# Target sequence (P15917 whole entry, looked up): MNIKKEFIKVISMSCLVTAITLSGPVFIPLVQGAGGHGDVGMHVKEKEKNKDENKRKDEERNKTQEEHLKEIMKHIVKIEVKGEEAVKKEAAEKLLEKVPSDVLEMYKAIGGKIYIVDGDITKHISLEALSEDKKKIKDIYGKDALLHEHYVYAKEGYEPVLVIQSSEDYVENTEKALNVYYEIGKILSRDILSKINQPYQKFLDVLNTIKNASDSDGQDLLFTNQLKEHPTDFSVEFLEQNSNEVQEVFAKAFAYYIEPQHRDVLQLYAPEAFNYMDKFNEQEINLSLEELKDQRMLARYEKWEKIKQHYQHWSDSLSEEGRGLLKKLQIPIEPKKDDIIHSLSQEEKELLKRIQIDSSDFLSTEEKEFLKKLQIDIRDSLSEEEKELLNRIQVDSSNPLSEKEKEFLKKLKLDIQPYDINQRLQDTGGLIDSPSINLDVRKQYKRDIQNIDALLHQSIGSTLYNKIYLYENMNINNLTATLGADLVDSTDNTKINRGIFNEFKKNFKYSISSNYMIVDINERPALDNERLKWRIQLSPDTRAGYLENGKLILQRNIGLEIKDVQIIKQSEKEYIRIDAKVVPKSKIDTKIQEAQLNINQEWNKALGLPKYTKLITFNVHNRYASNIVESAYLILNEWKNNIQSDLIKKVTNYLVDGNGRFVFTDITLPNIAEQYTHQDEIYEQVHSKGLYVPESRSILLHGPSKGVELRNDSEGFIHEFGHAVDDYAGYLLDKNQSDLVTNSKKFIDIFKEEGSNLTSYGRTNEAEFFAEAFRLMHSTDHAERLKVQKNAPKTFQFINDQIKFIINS
# Autofluor counter – counter-screen for toxin protease inhibitors: compound fluorescence; compound autofluorescence counterscreen, microsphere flow cytometry; active compounds read high; fluorescence intensity (test concentration not listed); hit rate 3.1% among 360,000; in the data active = fluorescence intensity above about 16000
# BoNT-F LC inh – inhibitors of Botulinum neurotoxin F light chain protease | Multiplex microsphere protease cleavage assay, flow cytometry | inhibition, % at 10 µM | hit rate 0.22% among 360,000; in the data active = inhibition above about 35%, passing the limit was not always enough; note: plate controls were buffer without enzyme for full effect and enzyme alone for no effect
# * = called active by the depositor; ? = inconclusive; . = not tested or not shown. Cut-off read from the data, not from the text of the source, unless noted: active = inhibition above about 30%; inconclusive = no clear call, values can overlap the other calls; inactive = below that.
SMILES,BoNT A protease,MazEF act,Anthrax LF prot,Autofluor counter,BoNT-F LC inh
O=C(NCCCN1CCCC1=O)c1nnc(Cc2c(F)cccc2Cl)o1,?,-2.5,-0.4,22538*,-0.9
CNC(=O)c1csc(-c2ccc(Cl)cc2)n1,0.9,-1.6,0.6,3414,8.2
Nc1ccc(N(CCO)CCO)cc1,-0.5,-103.7,-3.4,4273,-9.2
CN(C)NC(=S)Nc1cccc(Cl)c1,?,9.3,-1.2,?,?
CCN1CCN(C(=O)c2ccc3c(=O)n(Cc4ccccc4OC)c(=S)[nH]c3c2)CC1,6.7,1.8,-4.9,18735*,7.1
COc1cc(NC(=O)c2ccco2)c(C(=O)O)cc1OC,-2.2,-6.5,-2.8,23681*,-2.1
COc1ccc(-n2c(COc3ccccc3)nnc2SCc2ccc(C#N)cc2)cc1,-0.4,-1.6,-6.6,19781*,-1.8
COc1ccc(C(=O)O/N=C/c2c(C(F)(F)F)nn(C)c2SCc2ccccc2Cl)cc1,0.8,2.3,-2.5,22636*,-2.4
Cc1csc(Sc2ccc([N+](=O)[O-])cc2C(=O)OCC(=O)NC2CCCC(C)C2C)n1 (stereo not given),0.5,3.1,-0.4,16483*,-0.2
CCN(CC)S(=O)(=O)c1ccc(S(=O)(=O)N2CCCC(C(=O)NC3CC3)C2)cc1 (stereo not given),-0.8,-0.4,4.0,3835,-11.6
Cc1cc(C)n(-c2nc3ccccc3nc2NCCc2ccccc2)n1,9.5,-16.2,6.8,5044,5.8
O=C(Nn1c(O)c(C=C2N=c3ccccc3=N2)sc1=S)c1ccccc1Cl,60.7*,-5.9,64.7*,5061,55.2*
O=C(OCn1nnc2ccccc2c1=O)c1cccc(S(=O)(=O)N2CCOCC2)c1,-0.4,-0.2,-3.1,3829,-9.8
O=C(c1ccc(Br)cc1)N1CCCC(c2nc(-c3cccs3)no2)C1 (stereo not given),-0.4,2.9,-6.6,3850,-4.1
Cc1ccccc1NC(=O)Nc1nnc([C@@H]2C[C@H](O)[C@@H](CO)O2)s1,-0.3,.,-4.8,3004,-6.2
COc1cccc(CC(NC(C)=O)C(=O)NC2CCN(C(=O)Nc3ccc(C)cc3)CC2)c1 (stereo not given),0.2,11.8,0.0,2932,-12.9
CCc1ccc(N2CC(C(=O)N3CCN(c4ccc([N+](=O)[O-])cc4)CC3)CC2=O)cc1 (stereo not given),-0.4,-9.2,-1.9,3008,1.1
Cc1cccc(C)c1NC(=O)CNC(=O)c1ccc(S(=O)(=O)NCc2ccco2)cc1,-0.4,-1.6,-2.2,3740,7.1
Cc1cc2nc(-c3cccc(Br)c3)c(CC(C)(C)C)n2c(C)c1Br,-0.5,.,-8.2,5475,-3.8
O=C(NCCN1CCC(n2c(=O)[nH]c3ccccc32)CC1)c1cccnc1Cl,0.2,.,1.5,5618,0.0
CC1Cc2ccccc2N1C(=O)CN1C(=O)COc2ccccc21 (stereo not given),0.3,0.3,3.0,3595,-9.1
CCN(C[C@H]1N[C@@](C)(C(=O)OC)[C@H]2C(=O)N(Cc3ccccc3)C(=O)[C@@H]12)S(=O)(=O)c1ccc(OC)cc1,-0.2,-18.5,-7.8,3900,-11.8
CCc1ccc(NC(=O)C2CCN(S(=O)(=O)c3ccc4c(c3)CC(C)N4C(C)=O)CC2)cc1 (stereo not given),-0.3,13.1,1.4,5898,1.3
COc1cccc(S(=O)(=O)N(C)C[C@@H]2Oc3ncc(C#CCN(C)C)cc3C(=O)N([C@H](C)CO)C[C@H]2C)c1,0.5,1.9,0.6,3769,-9.7
CCCNC(=O)Cc1ccsc1,2.8,4.9,-0.2,21829*,2.9
SMILES,BoNT A protease,MazEF act,Anthrax LF prot,Autofluor counter,BoNT-F LC inh
CCOc1ccc(/C=N/n2cnnc2)cc1,?,1.2,3.0,17072*,-3.0
Cc1cc(C)c(OCC(=O)OCC(=O)N(C)C2CCS(=O)(=O)C2)c(C)c1 (stereo not given),-2.0,-6.2,9.6,6351,3.1
CC(C)C(=O)Nc1ccc(C(=O)c2ccccc2)cc1,-0.7,-3.1,-0.2,19934*,-0.5
CCOc1ccc2nc(N3CCCCCC3)sc2c1,-0.4,-5.7,-3.8,16527*,-4.5
COc1ccccc1C1=NOC(Cn2c(NCCOCCO)nc3c2c(=O)n(C)c(=O)n3C)C1 (stereo not given),0.8,10.5,-3.9,4290,0.2
COc1ccc(-n2c(NN)nc3sc4c(c3c2=O)CCCC4)cc1,-0.6,8.0,-16.2,4115,-9.1
Cc1ccc(S(=O)(=O)c2c(N)n(/N=C/c3ccco3)c3nc4ccccc4nc23)cc1C,0.7,15.0,-5.0,2315,0.2
CC(=O)Nc1cccc(C(=O)/C=C/c2ccco2)c1,?,8.1,-5.8,22380*,-1.1
COC(=O)NNC(=O)c1ccccc1C,?,-1.0,-0.1,22876*,2.8
COCC(C)n1c(SCC(=O)NCCC2=CCCCC2)nc2ccccc2c1=O (stereo not given),0.1,4.7,-2.9,4510,-14.0
CCOC(=O)N1CCN(C(=O)/C(=C/c2ccc(OC)cc2)NC(=O)c2ccccc2)CC1,0.1,6.0,-0.1,2819,-13.0
O=S(=O)(c1ccc2ccccc2c1)N1CCN(C2CCN(Cc3ccccc3)CC2)CC1,-0.9,2.4,-0.2,23769*,0.5
COc1ccc(C(=O)N2CCCC(c3nc(-c4cccs4)no3)C2)cc1 (stereo not given),-1.6,-19.1,-4.4,19734*,-2.4
CCCCn1nnnc1NCc1ccc(N(CC)CC)cc1,-1.7,-1.9,-3.5,23951*,-3.2
COc1ccc(CNc2oc(COc3ccc(Cl)cc3)nc2C#N)cc1,-4.2,-3.9,-3.3,20982*,-9.9
Cn1c(SCc2nc3ccccc3[nH]2)nnc1-c1cccs1,?,5.2,-1.3,23403*,0.5
O=C(CCNS(=O)(=O)c1ccc(Cl)cc1)N1CCCCCC1,0.0,1.0,3.0,5659,-3.3
COc1ccc(F)cc1S(=O)(=O)NC1CCCC1,-1.8,-9.3,-0.4,20620*,-1.7
CC(C)OC(=O)CC(=O)CSc1nc2c(c(-c3cccs3)c1C#N)CCC2,29.5*,-8.4,9.8,2297,7.2
CC(C)C(=O)c1cc2c(cc1NC(=O)c1ccccc1)OCCO2,?,-4.2,-2.3,23685*,-2.9
CCCCSc1nnc(-c2ccc(NC(=O)CCc3ccccc3)cc2)n1C,3.3,4.0,-11.3,20381*,4.6
COC(=O)CC(NC(=O)c1ccco1)c1cccc2ccccc12 (stereo not given),-1.0,-3.1,-3.9,5164,-47.3
CSc1nc(NCc2ccco2)c2sc3nc(C(C)C)c4c(c3c2n1)CC(C)(C)OC4,?,19.4,0.1,19909*,-0.1
